In PubChem BioAssay (EPA / NIEHS):
Records with an inconclusive call do not appear. Activity calls are given as the source filed them. Rule for the calls: active = hit-call score of the fitted dose curve at least 0.9, where 1 is the maximum; inconclusive = response in the unintended direction; inactive = score below 0.9.

What follows are compounds tested against Agonist Androgen Response Element (ARE), AR (gene 367) (UniProt P10275) (assay: OT_AR_ARELUC_AG_1440: Odyssey Thera (OT) 24-hour CHO-K1 Luciferase Assay for Agonist Androgen Response Element (ARE) (AID 2283379)).
Description: OT_AR_ARELUC_AG_1440 is a cell-based, single-readout assay that uses CHO-K1, a chinese hamster ovary cell line, with measurements taken at 24 hours after chemical dosing in a 384-well plate.OT_AR_ARELUC_AG_1440 is one of one assay component(s) measured or calculated from the OT_AR_ARELUC_AG_1440 assay. It is designed to make measurements of luciferase induction, a form of inducible reporter, as detected with bioluminescence signals by Luciferase technology.Data from the assay component OT_AR_ARELUC_AG_1440 was analyzed into 1 assay endpoint. This assay endpoint, OT_AR_ARELUC_AG_1440, was analyzed in the positive analysis fitting direction relative to DMSO as the negative control and baseline of activity. Using a type of inducible reporter, measures of receptor for gain-of-signal activity can be used to understand the reporter gene at the pathway-level as they relate to the gene AR. Furthermore, this assay endpoint can be referred to as a primary readout, because the performed assay has only produced 1 assay endpoint. To generalize the intended target to other relatable targets, this assay endpoint is annotated to the nuclear receptor intended target family, where the subfamily is steroidal.
To identify AR agonists, CHO-K1 cells are seeded into a white-walled/white-bottom 384-well plate, followed by treatment with compounds of interest or controls for 24 hours. A luciferase assay mix containing D-luciferin and ATP in PBS is then added to the cells and luminescence quantified on a Luminoskan (Thermo Scientific) luminometer. Modulation of this assay is quantified as an increase in mean luminescence intensity relative to vehicle controls. To evaluate specificity of the AR / ARE-luc assay, several known AR agonists, AR antagonists, and ER-selective compounds were also tested in 5-pt concentration-response format in a minimum of 7 assay plates. OT determined the reproducibility of DHT-induced AR/ARE-luc transcriptional activation with a total of seven 384-well plates run on 2 different days, for 24-h time frames. A minimum of 3 replicate wells were analyzed for each sample with 14 replicate wells for vehicle controls. Luminescence data were captured on the Luminoskan luminometer.

Sequence of Agonist Androgen Response Element (ARE), AR (gene 367) (P10275 whole entry, looked up): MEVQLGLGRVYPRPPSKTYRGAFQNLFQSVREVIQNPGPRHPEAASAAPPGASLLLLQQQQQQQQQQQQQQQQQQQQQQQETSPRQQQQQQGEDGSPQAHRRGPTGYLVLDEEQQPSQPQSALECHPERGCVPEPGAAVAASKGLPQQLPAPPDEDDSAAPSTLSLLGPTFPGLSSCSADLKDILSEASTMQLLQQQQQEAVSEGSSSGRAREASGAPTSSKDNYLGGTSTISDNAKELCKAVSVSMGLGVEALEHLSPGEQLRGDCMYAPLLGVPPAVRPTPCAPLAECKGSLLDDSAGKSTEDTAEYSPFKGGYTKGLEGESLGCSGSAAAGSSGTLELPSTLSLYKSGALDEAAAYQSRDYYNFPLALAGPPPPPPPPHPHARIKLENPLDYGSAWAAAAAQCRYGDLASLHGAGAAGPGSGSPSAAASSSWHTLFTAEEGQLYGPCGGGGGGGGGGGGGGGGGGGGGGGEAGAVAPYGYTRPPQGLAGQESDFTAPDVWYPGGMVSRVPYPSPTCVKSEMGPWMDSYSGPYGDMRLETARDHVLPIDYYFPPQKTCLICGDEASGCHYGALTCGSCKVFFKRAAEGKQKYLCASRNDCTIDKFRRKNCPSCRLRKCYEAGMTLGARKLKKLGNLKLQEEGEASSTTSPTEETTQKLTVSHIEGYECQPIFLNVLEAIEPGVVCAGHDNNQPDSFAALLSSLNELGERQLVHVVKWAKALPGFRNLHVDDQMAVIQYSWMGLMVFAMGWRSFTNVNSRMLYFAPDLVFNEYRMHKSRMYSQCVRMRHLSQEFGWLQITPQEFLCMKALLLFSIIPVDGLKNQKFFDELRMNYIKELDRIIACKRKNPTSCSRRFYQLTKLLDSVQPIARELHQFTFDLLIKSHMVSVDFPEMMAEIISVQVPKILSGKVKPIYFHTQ

Q: How did the outcome turn out when `CC(C)(C)CC(C)(C)c1ccc(O)cc1` was run?
A: Its outcome is “inactive”.

Q: `COP(=S)(OC)Oc1ccc(Sc2ccc(OP(=S)(OC)OC)cc2)cc1` was tested. Which outcome did it give?
A: Its outcome is “inactive”.

Q: `Cc1ccccc1C(=O)Nc1cccc(OC(C)C)c1` was tested. Which outcome did it give?
A: The outcome was “inactive”.

Q: For `Cc1ccc2ccccc2c1C`, which outcome is on record?
A: Its outcome is “inactive”.

Q: How did the outcome turn out when `COP(=O)(OC)OC` was run?
A: Its outcome is “inactive”.

Q: `O=C1C2(Cl)C3(Cl)C4(Cl)C(Cl)(Cl)C5(Cl)C3(Cl)C1(Cl)C5(Cl)C24Cl` (stereo not drawn) was tested. Which outcome did it give?
A: The outcome was “inactive”.

Q: For `CC12CC1(C)C(=O)N(c1cc(Cl)cc(Cl)c1)C2=O` (stereo not drawn), which outcome is on record?
A: Its outcome is “inactive”.

Q: With `CC(=O)[O][Hg][c]1ccccc1` as the compound, how does the outcome read?
A: The outcome was “inactive”.

Q: How did the outcome turn out when `O=[N+]([O-])c1ccc(O)c([N+](=O)[O-])c1` was run?
A: The outcome was “inactive”.

Q: For `CCOP(=S)(OCC)Oc1nc(Cl)c(Cl)cc1Cl`, which outcome is on record?
A: Its outcome is “inactive”.

Q: `C=CC(=O)OCCCCCC(C)C` was tested. Which outcome did it give?
A: The outcome was “inactive”.

Q: With `CCN1CCC2(CC1)COc1cc3c(cc12)N(C(=O)c1ccc(-c2ccc(-c4nnc(C)o4)cc2C)cc1)CC3` as the compound, how does the outcome read?
A: Its outcome is “inactive”.

Q: With `CCC1(c2ccc(N)cc2)CCC(=O)NC1=O` (stereo not drawn) as the compound, how does the outcome read?
A: Its outcome is “inactive”.

Q: Which outcome does the source give for `ClC1(Cl)C2(Cl)C3(Cl)C4(Cl)C(Cl)(Cl)C5(Cl)C3(Cl)C1(Cl)C5(Cl)C24Cl` (stereo not drawn) here?
A: Its outcome is “inactive”.

Q: Which outcome does the source give for `c1cc[c]([Hg][c]2ccccc2)cc1` here?
A: Its outcome is “inactive”.

Q: `CCC(=O)C(CC(C)N(C)C)(c1ccccc1)c1ccccc1` (stereo not drawn) was tested. Which outcome did it give?
A: Its outcome is “inactive”.

Q: Which outcome does the source give for `CC(C)(c1ccc(OCC2CO2)cc1)c1ccc(OCC2CO2)cc1` (stereo not drawn) here?
A: The outcome was “inactive”.

Q: How did the AC50 turn out when `O=c1[nH]c(=O)[nH]c(=O)[nH]1` was run?
A: Its AC50 is 17.2 µM (active).
